From PubChem BioAssay
Lassa entry inh: inhibitors of Lassa virus binding or cell entry | Lassa virus pseudotype entry inhibition, cell reporter | Potency, µM (highest dose often 37.9 µM), hits mostly inhibitors | 300,000 compounds, 1.2% hits; calls by dose curve; tested in HEK293 cells; also: nearly all actives have a fitted effect of over 50% in size
VACV mCherry inh: vaccinia inhibition (mCherry reporter); Vaccinia virus mCherry reporter infection, fluorescence; Potency, µM (highest dose often 36.5 µM), actives largely listed as inhibitors; 310,000 compounds, 0.63% hits; AID 720579; calls by dose curve; tested in A549 cells; also: nearly all actives have a fitted effect of over 35% in size
FMDV inh: foot and mouth disease virus antiviral activity; Potency, µM (series often up to 57.9 µM), actives largely listed as inhibitors; FMDV antiviral cell-based qHTS; 410,000 compounds, 1.2% hits; calls by dose curve; tested in HEK293T cells; also: read-out not given here; nearly all actives have a fitted effect of over 45% in size
Vaccinia Venus: inhibitors of vaccinia virus (Venus reporter); AID 720580; Vaccinia virus Venus reporter expression, fluorescence; Potency, µM (doses to about 36.5 µM), usual class: inhibitors; 330,000 compounds, 0.46% hits; calls by dose curve; tested in A549 cells; also: nearly all actives have a fitted effect of over 30% in size
Marburg entry inh: Marburg virus entry inhibition | Marburg virus pseudotyped entry inhibition, cell reporter | Potency, µM (titrated, usually from 37.8 µM), actives largely listed as inhibitors | 300,000 compounds, 1.8% hits | AID 540276; calls by dose curve; tested in HEK293 cells
Large screens that a line does not name were inactive. Only some compounds are listed: those with a hit (about 3.2% of all), similar ones and a draw of the others.

COc1ccc(OCC(=O)Nc2cc(S(=O)(=O)N3CCCC3)ccc2OCC(F)(F)F)cc1	Lassa entry inh inconclusive, Marburg entry inh inconclusive
OC(CN1CCN(c2ccc(F)cc2)CC1)c1ccc(Cl)cc1 (stereo not given)	Marburg entry inh inconclusive
CCCOc1ccc(/C(O)=C2\C(=O)C(=O)N(CCN(C)C)[C@H]2c2ccncc2)cc1	none (no result: Lassa entry inh, VACV mCherry inh, FMDV inh, Vaccinia Venus)
COc1ccc([C@H]2/C(=C(\O)c3ccccc3)C(=O)C(=O)N2c2ncccn2)cc1OC	none (no result: Lassa entry inh, VACV mCherry inh, FMDV inh, Vaccinia Venus)
CC(C)c1ccc2oc(-c3cc(NC(=O)c4cccnc4)ccc3Cl)nc2c1	none
CCOc1ccc(CS[C@@H](CC(=O)O)C(=O)O)cc1	none (no result: Lassa entry inh, VACV mCherry inh, FMDV inh, Vaccinia Venus)
Cc1cccc(N2C(=O)NC(=O)/C(=C\c3cccn3-c3ccc(Cl)cc3)C2=O)c1	Lassa entry inh inconclusive, FMDV inh 10µM, Vaccinia Venus inconclusive, Marburg entry inh inconclusive (no result: VACV mCherry inh)
CC(=NCCc1c(C)[nH]c2ccc(OCc3ccccc3)cc12)C1=C(O)CC(c2ccccc2)CC1=O (stereo not given)	Marburg entry inh inconclusive (no result: Lassa entry inh)
O=C(Oc1c(CN2CCOCC2)cc(Cl)c2cccnc12)c1cccs1	Lassa entry inh inconclusive, VACV mCherry inh inconclusive, Vaccinia Venus inconclusive, Marburg entry inh 10µM
Cc1ccc(S(=O)(=O)N2CCOCC2)cc1NC(=O)COC(=O)CNC(=O)c1ccccc1	none
Cn1c(-c2ccccc2)cnc1SCC(=O)N1CCCCC1	Lassa entry inh 3.55µM, FMDV inh 15.8µM, Marburg entry inh inconclusive (no result: VACV mCherry inh)
N/C(=N\N=C\c1ccc(O)c(O)c1)c1nonc1N	none (no result: Lassa entry inh, VACV mCherry inh, Vaccinia Venus, Marburg entry inh)
CCCn1c(=O)c(C#N)cn(C2CC2)c1=O	Marburg entry inh inconclusive
O=S(=O)(CC(CN1CCCCC1)N1CCCCC1)c1ccccc1 (stereo not given)	FMDV inh 35.5µM (no result: Lassa entry inh, VACV mCherry inh, Vaccinia Venus, Marburg entry inh)
COc1ccc(NC(=O)/C(Cl)=C(/Cl)S(=O)(=O)Cc2ccc(C)cc2)cn1	Lassa entry inh 14µM, FMDV inh 22µM, Vaccinia Venus 14µM, Marburg entry inh 4.5µM (no result: VACV mCherry inh)
CCn1cc(C(=O)NCc2ccc(C)cc2)c(=O)c2cc(S(=O)(=O)N3CCCCCC3)ccc21	Lassa entry inh 6.31µM, VACV mCherry inh inconclusive (no result: Marburg entry inh)
CC(=O)Nc1ccc(S(=O)(=O)N2CCN(S(=O)(=O)c3ccccc3)CC2)cc1	none (no result: Lassa entry inh, VACV mCherry inh, Vaccinia Venus, Marburg entry inh)
O=[N+]([O-])c1ccc(Sc2nccn2Cc2ccccc2)c([N+](=O)[O-])c1	FMDV inh 28µM, Marburg entry inh inconclusive
COc1cccc(/C=C2\SC(=O)N(CCC(=O)NNC(=O)c3cccc(Cl)c3)C2=O)c1	Lassa entry inh 1.6µM
CCOC(=O)C1(Cc2ccc(Cl)cc2)CCN(C(=O)c2sc(C)nc2C)CC1	FMDV inh 32µM (no result: Lassa entry inh, VACV mCherry inh, Vaccinia Venus, Marburg entry inh)
C/C(=N/NC(=O)c1ccccn1)c1ccncc1	Marburg entry inh inconclusive
CC[n+]1c(/C=C2\Sc3ccccc3N2C)ccc2cccc(C)c21	Lassa entry inh inconclusive, VACV mCherry inh 14.1µM, FMDV inh 4.47µM, Marburg entry inh inconclusive
O=C(C[N+]12CN3CN(CN(C3)C1)C2)c1ccc(I)cc1	none (no result: Lassa entry inh, FMDV inh, Marburg entry inh)
CC1CCc2c(nc3sc4c(c3c2N)CCCC4)C1 (stereo not given)	Vaccinia Venus inconclusive, Marburg entry inh 11µM
COc1ccccc1CCc1nc2ccccc2n1C1CCN(C(=O)c2cc(C)nn2C)CC1	none (no result: Lassa entry inh, Marburg entry inh)
COc1ccc(N2CCN(C3CC(=O)N(Cc4ccccc4)C3=O)CC2)cc1 (stereo not given)	none
O=C(COc1ccc(Cl)cc1)Nc1ncc([N+](=O)[O-])s1	Lassa entry inh inconclusive, VACV mCherry inh 11µM, Vaccinia Venus 10µM, Marburg entry inh inconclusive
CN1/C(=C/C(=O)c2nc(S(C)(=O)=O)ncc2Cl)C(C)(C)c2ccccc21	Lassa entry inh 15.8µM, VACV mCherry inh 28.2µM, FMDV inh 10µM, Vaccinia Venus inconclusive, Marburg entry inh inconclusive
CCOc1ccc(-c2nnc(SCC(=O)NCCC(C)C)nc2-c2ccc(OCC)c(OC)c2)cc1OC	Lassa entry inh inconclusive (no result: Marburg entry inh)
Cc1cc(C(=O)CSc2nc(N)cc(=O)[nH]2)c(C)n1CCc1ccc(F)cc1	FMDV inh 16µM, Vaccinia Venus inconclusive, Marburg entry inh inconclusive
C=CC[C@@H]1C=CC(O/N=C(\C)CCC(=O)OC[C@H]2O[C@H](C#Cc3ccccc3)C=C[C@@H]2Oc2ccc(C)cc2)[C@@H](CO)O1 (stereo not given in full)	none (no result: Lassa entry inh, VACV mCherry inh, FMDV inh, Vaccinia Venus)
O=C1C(=C(I)I)c2ccccc2-c2ccccc21	Lassa entry inh inconclusive, VACV mCherry inh inconclusive, FMDV inh 18µM, Vaccinia Venus inconclusive, Marburg entry inh inconclusive
N/C(Cc1ccc(Cl)cc1)=N\OC(=O)c1ccc2ccccc2c1	Lassa entry inh inconclusive, Marburg entry inh 2.82µM
COc1c(Cl)cc(Cl)cc1/C=N/NC(=O)c1nnn(-c2nonc2N)c1CN1CCC(C)CC1	none
Cc1ccc(CN2C3CCCC2CC(NC(=O)c2ccc(C)cc2)C3)cc1 (stereo not given)	Lassa entry inh inconclusive, Marburg entry inh 13µM (no result: VACV mCherry inh, Vaccinia Venus)
CCC1CN(CCNC(=O)c2ccc(N3CCOCC3)cc2)Cc2cc(OC)ccc2O1 (stereo not given)	none (no result: Lassa entry inh, Marburg entry inh)
Cc1c(Cc2ccc3c(c2)OCO3)sc(NC(=O)c2cccc3ccccc23)c1C(N)=O	VACV mCherry inh inconclusive, Vaccinia Venus inconclusive
CC(C)(C)OC(=O)N1CCC(c2c(C(=O)N3CCCCC3)cnn2-c2ccc(Cl)cc2)CC1	Lassa entry inh inconclusive (no result: Marburg entry inh)
CC(C)N(C(=O)N1CCN(c2ccnc3cc(Cl)ccc23)CC1)C(C)C	Lassa entry inh 11.2µM, FMDV inh inconclusive, Marburg entry inh inconclusive
C/C(=N\NC(=O)c1ccc(Cl)c(Cl)c1)c1ccccn1	Lassa entry inh 5.6µM, VACV mCherry inh 1.3µM, Vaccinia Venus inconclusive, Marburg entry inh inconclusive
Cc1ccc(NC(=O)CSc2n[nH]c(-c3ccccn3)n2)cc1	Lassa entry inh inconclusive, VACV mCherry inh 10µM, Vaccinia Venus inconclusive, Marburg entry inh 4.5µM
O=C(Cn1cc(C(F)(F)F)ccc1=O)N/N=C/c1ccccc1O	VACV mCherry inh 15.8µM (no result: Lassa entry inh, Marburg entry inh)
C=CCN1C(=O)C2CCCCC2n2nnc(C(=O)OCC)c21 (stereo not given)	none (no result: Lassa entry inh, VACV mCherry inh, FMDV inh, Vaccinia Venus)
O=C(Nc1nnc(-c2ccccc2)o1)c1ccc(Cl)cc1	Lassa entry inh inconclusive, Marburg entry inh 13µM
CC1(C)Cc2c(sc3ncnc(NNC(=S)NCc4ccccc4)c23)CO1	Lassa entry inh 0.116µM, Marburg entry inh inconclusive
Cc1ccc(-c2nc(NC(=O)c3nn(C)cc3[N+](=O)[O-])sc2C)cc1C	Lassa entry inh 4µM, VACV mCherry inh 10µM, FMDV inh 13µM, Vaccinia Venus 13µM, Marburg entry inh inconclusive
O=C(N/N=C\c1cccc(Cl)c1)c1ccc(Cn2cc(Br)c([N+](=O)[O-])n2)o1	Lassa entry inh inconclusive, Marburg entry inh inconclusive
Cc1cc(NC(=O)CCSc2nc(-c3ccco3)cc(C(F)(F)F)n2)no1	none
Cc1ccc(C(=O)NC(=C(Cl)Cl)S(=O)(=O)c2ccc(C)cc2)cc1	Lassa entry inh inconclusive, VACV mCherry inh inconclusive, FMDV inh 17.8µM, Vaccinia Venus inconclusive, Marburg entry inh inconclusive
Cc1ccc(C(=O)Nc2ncc(C)s2)s1	Lassa entry inh 5µM, Marburg entry inh 2.8µM
CCN1/C(=C/c2ccc3cc(C)ccc3[n+]2CC)Sc2cc(C)c(C)cc21	Lassa entry inh 2µM, VACV mCherry inh inconclusive, FMDV inh inconclusive, Marburg entry inh inconclusive
Cc1ccc(OCCNC(=O)c2ccc(COc3ccccc3)o2)cc1	Lassa entry inh inconclusive
Cc1nc(N/N=C/c2cccc([N+](=O)[O-])c2)cc(N2CCCCC2)n1	none (no result: Lassa entry inh, Marburg entry inh)
COc1ccc(C/C(N)=N/OC(=O)c2ccc(Cl)cc2)cc1	Lassa entry inh inconclusive
CCOC(=O)c1c(-c2ccc(Br)cc2)csc1NC(=O)c1ccc(C(C)(C)C)cc1	none (no result: Marburg entry inh)
O=C(CCN1CCOCC1)c1ccc(N2CCCCC2)cc1	VACV mCherry inh inconclusive, Vaccinia Venus inconclusive (no result: Lassa entry inh, Marburg entry inh)
